Screening data deposited in PubChem by National Center for Advancing Translational Sciences (NCATS).
Shown is part of a subset that was picked to be rich in hits.
Pf Dd2 growth: Plasmodium falciparum Dd2 growth inhibition; P. falciparum Dd2 growth, SYBR Green, 72 h; Potency, µM (titrated, usually from 28.9 µM), usual class: inhibitors; hit rate 4.3% among 120,000; active = well fitted inhibition curve with a large enough effect; note: nearly all actives have a fitted effect of over 65% in size
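Infected erythrocytes (Dd2, 0.3% parasitemia, 2.5% hematocrit final) are added to compound in RPMI-1640/Albumax II medium, grown 72 h at 37C in low oxygen, then lysed with saponin/Triton-X containing SYBR Green and read by fluorescence.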
Each line names hits and unclear results; the compound was inactive in the other large screens.

O=S(=O)(NCCc1noc(-c2ccccc2)n1)c1ccc(Cl)cc1	none
Cc1oc2ccn(Cc3ccc(F)cc3)c(=O)c2c1C(=O)NC1CCCCCC1	none
c1ccc(OCc2cc(CC3(NC4CCC4)COC3)no2)cc1	none
CC(C)(C)c1ccnc(N[C@H]2CO[C@H]3[C@@H]2OC[C@@H]3NC(=O)CCCC(=O)O)n1	none
COC[C@@H]1CN(C(=O)c2ncccc2C)C[C@H]1c1nc(C2CC2)no1	none
COc1ccc(Cn2c(=O)c3ccccc3n3c(-c4cccc(OC)c4OC)nnc23)cc1	none
CCN1c2cc(C(=O)Nc3cccc(C)c3)ccc2C(=O)N2CCCCC21 (stereo not drawn)	none
CCn1c(-c2ccccc2)nn(CC(=O)NCc2ccc3nonc3c2)c1=O	none
O=C(NCCc1ccccc1)N(C1CCOCC1)C1CCN(Cc2ccccc2)CC1	Pf Dd2 growth 5.62µM
CC(C)OCCCNc1ncnc2c1CN(C1CCNC1)C(=O)CN2C (stereo not drawn)	none
O=C(C1CC(=O)N(c2n[nH]c3cccc(F)c23)C1)N1CCN(c2ccc(F)cc2)CC1 (stereo not drawn)	none
CCOCC(=O)N1CCC(O)(c2ccccc2)[C@H](N2CCCC2)C1 (stereo partly drawn)	none
CC(C)CNc1ccc2c(n1)C(C)(C(=O)Nc1ccncc1)CN(Cc1ccccc1)C2 (stereo not drawn)	Pf Dd2 growth 2.2µM
Cc1ccccc1CN1CC[C@H](c2nnc(-c3cncn3C)o2)C1	none
COc1ccccc1CNC(=O)[C@@H](C)C1CC[C@@]2(C)CC[C@H](NC(=O)C3CCCCC3)[C@@H](C)[C@@H]2[C@H]1O (stereo partly drawn)	none
C=CCOC(=O)C1=C(C)N=C2SC=C(CC(=O)NCc3ccco3)N2C1c1cccc(C)c1 (stereo not drawn)	none
Cc1ccc(NC(=O)Cn2c(CCC(=O)O)ccc2-c2cccs2)cc1Cl	none
CCOCCN1C(=O)NC(c2ccccc2)C2=C1COC2=O (stereo not drawn)	none
CC(=O)N1CCC2(CC1)CN(C(=O)CCC(=O)O)Cc1ccccc1O2	none
COC[C@@H]1OC[C@@]2(C)C3CC[C@@H](O)[C@@H](CC(=O)NCc4cccs4)[C@]3(C)CC[C@H]2O1 (stereo partly drawn)	none
COCCNC(=O)NC[C@H]1O[C@@H]2C[C@@H](CC(=O)NCc3nccn3C)O[C@@H]2[C@@H]1O	none
Fc1ccc(CN2Cc3[nH]cnc3C[C@H]2c2nc(-c3ccc(Cl)cc3)no2)cc1	none
CCN1C(=O)c2ccccc2S(=O)c2ccc(C(=O)N3CCN(c4ccc(F)cc4)CC3)cc21 (stereo not drawn)	Pf Dd2 growth 8.9µM
Cc1noc(-c2cn(C3CCN(C(=O)c4cccn4C)C3)nn2)n1 (stereo not drawn)	none
CC(C)C[C@H]1NC(=O)[C@@H]2C[C@@H](n3nnc(C(N)=O)c3C(N)=O)CCN2C1=O	none
CC1=C[C@@H](CNc2ccccn2)[C@H](C(C)C)C[C@H]1Cc1nnc(-c2cncn2C)o1	Pf Dd2 growth 5.6µM
Cc1cccc(-c2ccc3c(c2)C(=O)N2CC[C@H](NC(=O)CCC(=O)O)[C@H]2C(=O)N3)c1C	none
CN(CCCO)C(=O)c1cccc(CC2CCNCC2)c1	none
COc1ccccc1NC(=O)COc1cccc(-c2nnc3n2CCCC3)c1	Pf Dd2 growth 0.63µM
Fc1ccc(-c2cc(CC3(NCc4cccc5c4OCO5)COC3)no2)cc1	none
CCCCOC(=O)c1ccc(Nc2nnc(-n3nc(C)cc3C)c3ccccc23)cc1	none
CC(C)N1C[C@H](O)C[C@H]1c1nnc2n1CCN(C(=O)c1ccsc1)C2	none
Cc1ccc(-c2noc(CSc3nnc(Cc4ccccc4)n3-c3cccc(C)c3)n2)cc1	none
O=C(Cc1ccc(F)cc1)N1CCC2(CC1)COc1ccccc1[S+](=O)([O-])N2	none
CC(C)c1ccc(CN(Cc2ccco2)c2cnc(S(C)(=O)=O)nc2C(=O)Nc2ccc(F)cc2)cc1	Pf Dd2 growth 11.2µM
Cc1cccc(NC(=O)C2CCN(c3nnc(-n4c(C)ccc4C)s3)CC2)c1C	none
CC(C)(C)OC(=O)N1CCC(c2c(C(=O)N3CCN(c4ccc(Cl)cc4)CC3)cnn2-c2ccc(F)cc2F)CC1	Pf Dd2 growth 11µM
O=C(c1ccccc1F)N1CCCC2(CC(c3cccnc3)=NO2)C1 (stereo not drawn)	none
Cc1cccc2c1nc1n2[C@@H](CNC2CCCCC2)COC1	none
CCn1cc(S(=O)(=O)N2C[C@@H](C(=O)NC)[C@H](c3nc(C)no3)C2)cn1	none
CCN(CC)[C@H]1[C@@H]2OC[C@@H](O2)[C@@H](NC(=O)Nc2cccc(OC)c2)[C@@H]1O	none
O=C(CCC[C@@H]1[C@H]2CCCN3CCC[C@@H](CN1C(=O)c1cccnc1)[C@@H]23)NCCCN1CCCC1	none
Cc1ccc(-n2c(=O)c3ccc(C(=O)NCc4ccccc4Cl)cc3n(CC(N)=O)c2=O)cc1	none
O=C(NCc1cccc(Br)c1)c1noc(-c2ccc(F)cc2)n1	none
COc1ccc(C(=O)NCCn2c(C)cnc2-c2ccncc2)cc1	none
Cc1cccc(NS(=O)(=O)c2ccc3[nH]c(=O)ccc3c2)c1C	Pf Dd2 growth 8.9µM
COc1cc(C(=O)Nc2ccc3c(c2)N(C2CCCC2)C(=O)c2ccccc2S3)cc(OC)c1OC	Pf Dd2 growth 8.9µM
O=C(NCCN1CCCCC1)c1ccc(Cn2c(SCc3cccc(F)c3)nc3cccnc32)cc1	Pf Dd2 growth 7.9µM
O=C1CCC2(CCNCC2)CCN1Cc1ccccc1	none
CCn1cc(S(=O)(=O)N2CC(Oc3ccccc3-c3noc(C)n3)C2)cn1	none
Cc1nccn1CCCC(=O)N1CCC2(CC1)CNC(C(=O)O)C2 (stereo not drawn)	none
Cn1ncc(N2CCC(CNC(=O)c3cccc(-n4cnnc4)c3)C2)cc1=O (stereo not drawn)	none
COc1cccc(CN2CCNC(=O)C2CC(=O)N2CCNC(=O)C2)c1OC (stereo not drawn)	none
Nc1nc2c(s1)C(c1cccc(F)c1)CC(=O)N2 (stereo not drawn)	none
COc1ccc(N2CC(c3noc(-c4ccccc4F)n3)CC2=O)cc1OC (stereo not drawn)	none
COc1ccc(-c2cnc3n[nH]c(-c4ccc(OC)c(F)c4)c3n2)cn1	none
O=C(N[C@H]1[C@H](O)[C@H](O)C[C@@H]1c1cccnc1)c1ccccn1	none
Cc1ccccc1-n1cc(-c2ccnc(NC(C)Cc3ccncc3)n2)cn1 (stereo not drawn)	Pf Dd2 growth 8.9µM
Cc1ccc(-n2ncc(C(=O)NCc3ccco3)c2C2CCN(C(=O)OC(C)(C)C)CC2)cc1C	Pf Dd2 growth 11µM
CCC(=O)N1CCN(c2nc3c(s2)CC(C(=O)Nc2ccc(F)cc2F)CC3)CC1 (stereo not drawn)	Pf Dd2 growth 5µM
Cc1ccc(-c2nc(S(=O)(=O)c3ccc(C)cc3)c(N3CCN(c4ccccc4)CC3)o2)cc1	none
CC(C)[C@H]1CN(c2cnccn2)C[C@@H]1NC(=O)C1(C#N)CCOCC1	none
O=C(CC1N=C2c3ccccc3N=C(SCC(=O)Nc3cccc(C(F)(F)F)c3)N2C1=O)NCc1cccs1 (stereo not drawn)	Pf Dd2 growth 13µM
CC(=O)NCC(=O)N1Cc2ccccc2CC2(CCN(C)C2)C1 (stereo not drawn)	none
CCn1cc(S(=O)(=O)NCC2Cn3cccc3C(=O)N2CCOC)cn1 (stereo not drawn)	none
COc1ccc(-c2ccc3nc(-c4ccc(SC)cc4)oc3c2)c(OC)c1OC	none
COc1ccccc1CNC(=O)CCC1CCCN(S(=O)(=O)c2ccccc2F)C1 (stereo not drawn)	none
COc1cccc(CSc2nc3ccncc3n2CC(=O)Nc2ccc(OC)c(OC)c2OC)c1	none
COc1ccc(OC)c(NC(=O)Cn2nc3n(c2=O)CCCCC3)c1	none
